Some test systems named below: K-562 leukemia; MALME-3M melanoma; MDA-MB-231 breast; SF-268 CNS; SF-295 CNS; SF-539 CNS; UACC-257 melanoma; M14 melanoma; HCT-15 colon; HT29 colon; SNB-75 CNS; SNB-19 CNS; U251 CNS; PC-3 prostate; SK-MEL-5 melanoma; UACC-62 melanoma; LOX IMVI melanoma; SK-MEL-2 melanoma; SK-MEL-28 melanoma.
Common to all, as to assay: NCI-60 one-dose screen, 48 h (100 = growth as untreated, 0 = no growth, -100 = all killed)
Common to all, as to conditions: 10 µM

This passage reports growth results from PubChem BioAssay (NCI).

The panel holds about 83,000 compounds, 20% with a hit somewhere; the sample as a whole holds those more often.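 Single-concentration screen, 48 h exposure, 96-well plates. Endpoint: percent growth. Below 10 = active.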 Unmarked numbers belong to inactive results. The source made the active and inactive calls.

In the case of `O=C(CC(c1ccccc1)N1CCOCC1)c1ccccc1` (configuration not stated), the growth in the test with K-562 leukemia is 27.9%; with MALME-3M melanoma, 87.6%; with MDA-MB-231 breast, 98.6%; with SF-268 CNS, 91.8%; in the test with SF-295 CNS, 94.9%; in the test with SF-539 CNS, 97.5%. Further, the growth in the test on UACC-257 melanoma is 80.5%; with M14 melanoma, 95.8%; in the test with HCT-15 colon it was 92.2%; with HT29 colon, 90.1%; with SNB-75 CNS it was 85.8%; with SNB-19 CNS, 85%. In addition, the growth is 80.8% with U251 CNS; 72.1% in the test on PC-3 prostate; 97.2% with SK-MEL-5 melanoma; 93.6% with UACC-62 melanoma; 89% in the test on LOX IMVI melanoma; 94.7% in the test with SK-MEL-2 melanoma.
For `COc1ccc2nc3cc(Cl)ccc3c(NCCNCC(C)O)c2c1` (configuration not stated), the growth with K-562 leukemia was 2.47% (active); with MALME-3M melanoma, 44.4%; in the test on MDA-MB-231 breast it was 34.3%; in the test on SF-268 CNS, 36%; with SF-295 CNS, 35.1%; with SF-539 CNS it was 26.2%. Also, the growth is 30.2% with UACC-257 melanoma; 43.3% in the test on M14 melanoma; 19.4% with HCT-15 colon; -37.7% (active) in the test with HT29 colon; 63.7% in the test on SNB-75 CNS; 34% in the test on SNB-19 CNS. Further, the growth in the test on U251 CNS was -8.32% (active); in the test with PC-3 prostate, 28.1%; in the test on SK-MEL-5 melanoma, 81%; in the test on LOX IMVI melanoma it was 14.5%; in the test with SK-MEL-28 melanoma, 54.7%; with SK-MEL-2 melanoma it was 31.1%.
As to `CCN(CCCCCCCCCCN1CC(=O)N(CCCCCCCCCCN(CC)Cc2ccccc2OC)CC1=O)Cc1ccccc1OC`, the growth is -58.2% (active) in the test with K-562 leukemia; -83.6% (active) with MALME-3M melanoma; -66.3% (active) with MDA-MB-231 breast; 4.39% (active) in the test with SF-268 CNS; -76.7% (active) with SF-295 CNS; -93.2% (active) with SF-539 CNS. The growth was -86.9% (active) with UACC-257 melanoma; -90.2% (active) in the test with M14 melanoma; -17% (active) in the test on HCT-15 colon; -57.8% (active) in the test with HT29 colon; -15.7% (active) in the test with SNB-75 CNS; -20% (active) in the test on SNB-19 CNS. Besides, the growth was -71.1% (active) in the test on U251 CNS; -40.9% (active) in the test on PC-3 prostate; -100% (active) with SK-MEL-5 melanoma; -80.5% (active) with UACC-62 melanoma; -86.6% (active) in the test with LOX IMVI melanoma; -60.6% (active) in the test with SK-MEL-2 melanoma.
Turning to `Cc1cccc(Cl)c1NC(=O)c1ccc2nc(NC(=O)NC3CCN(C)CC3)sc2c1`, the growth in the test on K-562 leukemia was 7.86% (active); with MALME-3M melanoma, 60.8%; in the test on MDA-MB-231 breast it was 96.7%; in the test with SF-268 CNS it was 86%; in the test with SF-295 CNS it was 83.5%; with SF-539 CNS it was 44.3%. Further, the growth is 84.7% with UACC-257 melanoma; 104% in the test with M14 melanoma; 101% in the test on HCT-15 colon; 29.6% in the test on HT29 colon; 6.73% (active) with SNB-75 CNS; 80.5% in the test on U251 CNS. The growth in the test with PC-3 prostate is 69.7%; in the test on SK-MEL-5 melanoma, 71.6%; in the test on UACC-62 melanoma it was 106%; in the test with LOX IMVI melanoma, 79.7%; in the test with SK-MEL-28 melanoma, 108%; with SK-MEL-2 melanoma it was 126%.
Take `O=C(C[n+]1ccccc1)c1ccc2ccccc2c1`: the growth with K-562 leukemia is 86.6%; with MALME-3M melanoma, 92.4%; in the test on MDA-MB-231 breast, 95.2%; in the test on SF-268 CNS, 103%; with SF-295 CNS, 88.2%; in the test on SF-539 CNS, 97.3%. Besides, the growth is 92.6% in the test on UACC-257 melanoma; 94% in the test on M14 melanoma; 109% with HCT-15 colon; 92% in the test on HT29 colon; 75.1% in the test on SNB-75 CNS; 99.5% in the test with SNB-19 CNS. Moreover, the growth with U251 CNS was 95.3%; in the test on PC-3 prostate it was 87.8%; with SK-MEL-5 melanoma, 102%; in the test on UACC-62 melanoma, 96%; in the test with LOX IMVI melanoma it was 99.8%; in the test with SK-MEL-2 melanoma, 112%.
For the molecule `CCCCCCCCN(CCCCCCCC)CCCCCCCCCN1CCCc2cc(OC)ccc21`, the growth in the test with K-562 leukemia is 80.4%; in the test on MALME-3M melanoma, 104%; with MDA-MB-231 breast, 89.9%; in the test with SF-268 CNS, 99.9%; in the test with SF-295 CNS, 88.5%; with SF-539 CNS, 104%. Also, the growth in the test with UACC-257 melanoma is 106%; in the test on M14 melanoma, 93.8%; with HCT-15 colon, 89.3%; with HT29 colon, 84.8%; in the test on SNB-75 CNS it was 84.5%; with SNB-19 CNS, 98.3%. The growth in the test with U251 CNS is 90.7%; in the test with PC-3 prostate, 85.2%; in the test with SK-MEL-5 melanoma, 109%; in the test with LOX IMVI melanoma it was 88.6%; in the test with SK-MEL-28 melanoma it was 101%; in the test on SK-MEL-2 melanoma, 101%.
Consider `CCCN(CCC)CCC(O)c1cc2c(c3ccccc13)CCCC2` (configuration not stated), for which the growth is 82.5% in the test with K-562 leukemia; 95% in the test on MALME-3M melanoma; 79.1% in the test on MDA-MB-231 breast; 83.3% with SF-268 CNS; 85.4% in the test on SF-295 CNS; 85.4% in the test on SF-539 CNS. Further, the growth in the test on UACC-257 melanoma is 95.8%; in the test with M14 melanoma, 91.9%; with HT29 colon it was 52.3%; in the test on SNB-75 CNS, 75.7%; with SNB-19 CNS, 90.5%; in the test on U251 CNS, 83.5%. Besides, the growth with PC-3 prostate is 80.9%; in the test with SK-MEL-5 melanoma, 94.7%; with UACC-62 melanoma, 81.7%; in the test with LOX IMVI melanoma, 89%; in the test with SK-MEL-28 melanoma, 98.1%; in the test on SK-MEL-2 melanoma, 108%.
Consider `CCCCN(CCCC)CCCCCCCCC(O)c1cc2ccccc2c2ccccc12` (configuration not stated), for which the growth was 22.6% with K-562 leukemia; 76.8% with MALME-3M melanoma; 56.2% in the test with MDA-MB-231 breast; 65.9% with SF-268 CNS; 77.5% with SF-295 CNS; 74.6% with SF-539 CNS. Moreover, the growth with UACC-257 melanoma is 91.4%; in the test with M14 melanoma, 45.7%; in the test on HCT-15 colon, 34.6%; in the test on HT29 colon, 32.9%; in the test with SNB-75 CNS it was 61.8%; in the test with SNB-19 CNS, 67.9%. Moreover, the growth with U251 CNS is 49.3%; in the test on PC-3 prostate, 45.2%; with SK-MEL-5 melanoma, 70%; in the test on LOX IMVI melanoma it was 49.2%; in the test with SK-MEL-28 melanoma it was 79.6%; with SK-MEL-2 melanoma, 84.7%.
Take `CCC1(C(C)C)NC(=O)NC1=O` (configuration not stated): the growth in the test with K-562 leukemia was 88.3%; in the test on MALME-3M melanoma, 104%; with MDA-MB-231 breast it was 100%; with SF-268 CNS, 102%; in the test with SF-295 CNS, 97.6%; with SF-539 CNS it was 101%. The growth was 92.4% with UACC-257 melanoma; 107% with M14 melanoma; 105% in the test with HCT-15 colon; 106% with HT29 colon; 100% with SNB-75 CNS; 101% in the test with SNB-19 CNS. Besides, the growth with U251 CNS is 98.2%; in the test on PC-3 prostate, 98.5%; in the test with SK-MEL-5 melanoma, 104%; in the test with UACC-62 melanoma, 94.6%; with LOX IMVI melanoma it was 99.7%; in the test with SK-MEL-2 melanoma, 83.8%.
